# Experimental data reported in PubChem BioAssay AID1851 (National Center for Advancing Translational Sciences (NCATS), 2009).
# About 4,000 (25%) of roughly 16,000 compounds were called active. Roughly 26% stayed inconclusive and do not appear here. A selection follows. A number with no mark means an inactive call. The call rests on the fitted dose curve; in most records, active means well fitted curve in the direction sought with a large enough effect; inconclusive means small, poorly fitted or top-dose-only effect, or effect the other way; inactive means no such curve, though single readings can be large or run the other way.
# Target: Cytochrome P450 2C9 (Homo sapiens) (UniProt P11712)
# Test: Cytochrome panel assay with activity outcomes
# Settings: recombinant CYP, pro-luciferin dealkylation, luminescence, p450-cyp2c9; series mostly up to 57.1 µM; activity, negative = inhibition: at the top concentration
# On the % scale 0 is the no-effect control and ±100 the full control effect.
# Sequence of Cytochrome P450 2C9 (Homo sapiens) (P11712 whole entry, looked up): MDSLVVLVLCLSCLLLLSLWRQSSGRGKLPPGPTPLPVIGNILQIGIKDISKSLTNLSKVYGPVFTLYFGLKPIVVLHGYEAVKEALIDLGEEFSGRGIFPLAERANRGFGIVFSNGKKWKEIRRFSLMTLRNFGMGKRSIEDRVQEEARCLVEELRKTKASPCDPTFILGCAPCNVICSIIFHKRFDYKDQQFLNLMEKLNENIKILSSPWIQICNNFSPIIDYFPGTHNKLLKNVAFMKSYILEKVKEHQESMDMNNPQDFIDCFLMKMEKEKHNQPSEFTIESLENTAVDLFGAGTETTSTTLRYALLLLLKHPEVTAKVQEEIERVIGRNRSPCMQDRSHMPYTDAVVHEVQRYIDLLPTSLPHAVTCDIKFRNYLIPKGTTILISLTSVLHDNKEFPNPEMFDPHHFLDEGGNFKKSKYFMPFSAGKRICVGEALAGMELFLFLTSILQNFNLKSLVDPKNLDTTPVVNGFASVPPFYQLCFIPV
Structure (SMILES),"activity, negative = inhibition",AC50
COC(=O)c1cc(NS(=O)(=O)c2ccc(N3CCCCCC3)c([N+](=O)[O-])c2)cc(C(=O)OC)c1,,2240 nM (active)
CCCn1nc2cc(C(=O)NCCCCc3ccccc3)ccc2c1OCC,,12600 nM (active)
COc1ncc2nc(-c3ccc(F)cc3)c(=O)n(C)c2n1,6.98%,
NNC(=O)c1ccncc1,-14.5% [at 25.6 µM],
O=[N+]([O-])c1ccccc1N/N=C/c1c[nH]c2ccccc12,,7940 nM (active)
O=C(Nc1ccc(Br)cc1)c1ccc(CSC2=NCCS2)cc1,,7080 nM (active)
Cc1ccc2c(c1)N(CC(=O)NCc1cccs1)C(=O)C(C)O2 (stereo unspecified),24.4%,
CCOc1c2ccc(C(=O)NCc3ccc(OC(F)(F)F)cc3)cc2nn1C,,15800 nM (active)
Cn1cc(-c2nc3cnc(Oc4ccccc4)nc3n(CCC#N)c2=O)c2ccccc21,6%,
CCOc1ccc(N(C(=O)/C=C/C(=O)Nc2cc(C)on2)C(C(=O)NC2CCCC2)c2ccccc2C)cc1 (stereo unspecified),,3160 nM (active)
O=C(Cn1c(-c2cscn2)nc2ccccc21)Nc1cc(F)ccc1F,,15800 nM (active)
FC(F)(F)c1ccccc1-c1nc(NCc2cccs2)c2ccccc2n1,-25.9% [at 2.29 µM],
C[C@@H](CSC(=N)N)C(N)=O,-9.17% [at 11.4 µM],
Cc1ccc2nc(N/N=C\c3cccc(C)n3)cc(C)c2c1,7.2% [at 11.4 µM],
N#C/C(=C\c1cc([N+](=O)[O-])c(N2CCCCC2)cc1N1CCCCC1)c1nn(-c2ccccc2)c(N)c1C#N,,316 nM (active)
C[C@@H](c1ccccc1)N1C(=O)[C@H]2[C@H]3[C@H](O)[C@H](O)C/C(=N/OCc4ccccc4)[C@H]3CC[C@@H]2C1=O,-20.1% [at 11.4 µM],
CN(C)/C=C/C(=O)c1ccc(Cl)cc1,-21.1%,
Cc1ccc(C(=O)/C=C2\NCC(C)NC2=O)cc1 (stereo unspecified),-2.82%,
COc1ccccc1-c1nccc(-n2ccnc2)n1,6.88% [at 2.29 µM],
CS(=O)(=O)N1CCC2(CCCN(C(=O)Nc3cccc(C#N)c3)C2)CC1,-4.46%,
Cc1cc(Nc2ccc(Cl)cc2)nc(N)n1,1.54%,
CCNc1ncc2nc(-c3ccc(Cl)cc3)c(=O)n(C[C@H]3CCCO3)c2n1,-1.79%,
CC[n+]1c(P(=O)([O-])c2ccccc2)[nH]c2ccccc21,-26.6%,

Structure (SMILES),"activity, negative = inhibition",AC50
CC1CCN(c2cc(N3CCC(C)CC3)c([N+](=O)[O-])cc2/C=C(\C#N)c2nn(-c3ccccc3)c(N)c2C#N)CC1,,224 nM (active)
COc1ccccc1CNc1ncncc1-c1cccc(NS(C)(=O)=O)c1,-27.7% [at 2.29 µM],
COc1ccc(OCCn2c(C)c(/C=N/n3cnnc3)c3ccccc32)cc1,,316 nM (active)
CC(C)(C)c1nc(SCC(=O)Nc2ccc(N3CCOCC3)cc2)c2ccccc2n1,,7940 nM (active)
CC(=NCC(=O)O)c1ccccc1,2.4% [at 11.4 µM],
N=c1ccn2c(n1)O[C@H]1[C@@H](OP(=O)(O)O)[C@H](CO)O[C@H]12,5.28% [at 11.4 µM],
CC(c1ccc(Cl)cc1)n1c(-c2ccc3ccccc3n2)n[nH]c1=S (stereo unspecified),,2510 nM (active)
COc1cccc(-c2cc(NCc3cccnc3)ncn2)c1,-28.7% [at 2.29 µM],
COCC(=O)N1CCC2(CCCN(c3ccncc3)C2)CC1,-17.3%,
CS(=O)(=O)Nc1cccc(-c2cncnc2NCc2cccs2)c1,,126 nM (active)
COc1cccc(C(=O)NCCN2CCN(c3ccc(Cl)cc3)CC2)c1,14.4%,
COc1cc(C)cc(OC)c1/C=C\C(=O)O,-15.8% [at 11.4 µM],
CCCCSc1ccc2nc(-c3ccc(C#N)cc3)cn2c1,,3550 nM (active)
CO[C@@H]1COC(=O)[C@@H](CCSC)NC(=O)C/C=C\[C@@H](C)COC(=O)CCC[C@H]1C,-5.5% [at 11.4 µM],
Cc1ccccc1C(=O)N1CCN(c2ccc([N+](=O)[O-])c(NCc3ccco3)c2)CC1,,2240 nM (active)
O=C(NNc1nc2ccccc2s1)C1CC1,-21.8%,
CC1CCN(c2ccc(S(=O)(=O)Nc3cc(C(=O)O)cc(C(=O)O)c3)cc2[N+](=O)[O-])CC1,,14100 nM (active)
CO[C@@H](C(C)C)[C@@H](C)[C@@H]1OC(=O)C[C@@H]1O,-15.2% [at 11.4 µM],
CC(C)CCn1c(Oc2ccccc2Cl)nc2c1c(=O)n(C)c(=O)n2C,,1000 nM (active)
CO[C@H]1COC(=O)[C@H](C)NC(=O)C/C=C\[C@@H](C)[C@@H](NS(=O)(=O)c2ccc(C)cc2)COC(=O)[C@H](OCc2ccccc2)/C=C\[C@@H]1C,-22.3% [at 11.4 µM],
CCC(C)N1C(=O)S/C(=C/c2ccc(Sc3nc4ccccc4[nH]3)o2)C1=O (stereo unspecified),,1260 nM (active)
Nc1ncnc2c1ncn2CCCCC(=O)O,9.41% [at 11.4 µM],
CC(C)(N=NC(C)(C)C1=NCCN1)C1=NCCN1,3.47% [at 11.4 µM],
